Our source for the growth inhibition, inhibition and outcome values is PubChem BioAssay.

The nature of assay [1]: antimalarial activity against Dd2 strain (AID 2302;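 active means growth inhibition above 50% at the single 2 µM test dose, taken to imply half-maximal potency below 2 µM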;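 further: 0% = DMSO untreated growth and 100% = chloroquine plus artemisinin killed control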). The following applies: P. falciparum Dd2 in RBCs, LDH growth readout, 72 h; at 2 µM; hits give high values.
Assay [2] in a line: human hepatoma cell viability loss – ATP luminescence, cytotoxicity control for P. falciparum antimalarial project, primary screen (AID 2303;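 active means inhibition above 50%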;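 further: 0% = DMSO wells and 100% = digitonin-killed cells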). Particulars: HepG2 viability, 24-48 h, at 10 µM, hits give high values.
The target in assay [3] is L-lactate dehydrogenase (Plasmodium falciparum (isolate CDC / Honduras)) (UniProt Q27743). Nature of the assay: PfLDH activity inhibition – cell lysate, 3D7 strain, counter-screen for P. falciparum growth inhibition project (AID 2304).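 Further: 0% = vehicle and 100% = reference inhibitor.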 Particulars: P. falciparum 3D7 crude extract, LDH APAD/NBT absorbance; at 2 µM; hits give high values.
L-lactate dehydrogenase (Plasmodium falciparum (isolate CDC / Honduras)), sequence (Q27743 whole entry, looked up): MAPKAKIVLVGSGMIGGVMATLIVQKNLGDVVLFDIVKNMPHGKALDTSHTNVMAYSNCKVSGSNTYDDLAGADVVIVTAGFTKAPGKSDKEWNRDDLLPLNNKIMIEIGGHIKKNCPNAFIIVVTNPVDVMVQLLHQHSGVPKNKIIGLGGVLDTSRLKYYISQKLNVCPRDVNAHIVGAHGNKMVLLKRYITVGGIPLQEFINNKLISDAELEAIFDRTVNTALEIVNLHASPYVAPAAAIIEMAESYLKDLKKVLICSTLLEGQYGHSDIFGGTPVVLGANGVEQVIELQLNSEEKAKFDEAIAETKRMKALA
Assay [4] can be described thus: inhibition of 3D7 malaria parasite growth – strain 3D7 (AID 2306).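 Further: 0% = DMSO wells and 100% = chloroquine plus artemisinin control wells.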 The following applies: P. falciparum 3D7 erythrocytic growth, LDH absorbance, 72 h; at 2 µM; hits give high values.
Assay [5] has as its target Calcium-dependent protein kinase 1 (Plasmodium falciparum (isolate 3D7)) (UniProt P62344). Put plainly: PfCDPK1 kinase inhibitors, biochemical, TCAMS library (AID 1159585; cut-off not given, nearly all actives have IC50 up to about 0.98 µM;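 further: inhibitors leave more ATP so luminescence rises with inhibition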). Particulars: recombinant PfCDPK1, Kinase-Glo ATP depletion luminescence.
Assay [6] concerns the target Plasmodium falciparum protein kinase 6 (PK6, PF3D7_1337100) (UniProt Q8IDW1). Put plainly: PfPK6 kinase inhibitors, biochemical, TCAMS library (AID 1159586). The following applies: recombinant PfPK6, Kinase-Glo ATP depletion luminescence. For orientation: Kinase-Glo measures the ATP left after a reaction by luminescence.
In assay [7] the target is Protein kinase 7 (PK7), Plasmodium falciparum 3D7 (PF3D7_0213400) (UniProt Q7YTF7). Nature of the assay: inhibition of Plasmodium PK7 catalytic activity – biochemical, TCAMS antimalarial set, Kinase-Glo luminescence (AID 1159587). The following applies: recombinant PfPK7, Kinase-Glo ATP depletion luminescence.
Protein kinase 7 (PK7), Plasmodium falciparum 3D7 (PF3D7_0213400), sequence (Q7YTF7 1-343): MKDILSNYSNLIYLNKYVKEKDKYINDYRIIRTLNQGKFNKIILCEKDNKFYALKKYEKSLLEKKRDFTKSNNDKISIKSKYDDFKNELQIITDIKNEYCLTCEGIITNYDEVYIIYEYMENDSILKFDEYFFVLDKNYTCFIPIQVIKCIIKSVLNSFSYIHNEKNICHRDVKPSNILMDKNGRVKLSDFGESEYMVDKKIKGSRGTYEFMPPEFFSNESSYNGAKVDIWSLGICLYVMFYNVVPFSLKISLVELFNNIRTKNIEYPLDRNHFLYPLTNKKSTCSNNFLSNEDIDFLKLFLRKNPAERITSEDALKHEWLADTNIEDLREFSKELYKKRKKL
In assay [8] the target is Calcium-dependent protein kinase 4 (Plasmodium falciparum (isolate 3D7)) (UniProt Q8IBS5). Put plainly: PfCDPK4 kinase inhibitors, biochemical, TCAMS library (AID 1159588; cut-off not given, nearly all actives have IC50 up to about 0.91 µM). Particulars: recombinant PfCDPK4, Kinase-Glo ATP depletion luminescence.
Calcium-dependent protein kinase 4 (Plasmodium falciparum (isolate 3D7)), sequence (Q8IBS5 whole entry, looked up): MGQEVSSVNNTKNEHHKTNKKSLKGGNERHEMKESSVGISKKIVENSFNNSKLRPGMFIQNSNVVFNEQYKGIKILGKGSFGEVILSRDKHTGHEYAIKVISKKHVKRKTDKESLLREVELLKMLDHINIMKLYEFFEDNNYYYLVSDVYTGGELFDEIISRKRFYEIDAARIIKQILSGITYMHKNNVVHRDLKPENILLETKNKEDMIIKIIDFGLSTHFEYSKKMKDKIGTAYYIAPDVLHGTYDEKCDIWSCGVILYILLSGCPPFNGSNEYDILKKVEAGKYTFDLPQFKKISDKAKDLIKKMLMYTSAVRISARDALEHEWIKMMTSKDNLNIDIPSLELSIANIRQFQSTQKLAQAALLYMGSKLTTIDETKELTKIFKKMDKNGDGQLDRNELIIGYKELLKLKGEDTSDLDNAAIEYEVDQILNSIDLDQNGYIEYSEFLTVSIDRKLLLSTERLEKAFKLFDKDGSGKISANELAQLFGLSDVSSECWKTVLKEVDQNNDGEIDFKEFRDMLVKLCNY

A number with no mark means an inactive call. For some assays here: Measured potencies and affinities stand elsewhere. Activity calls are given as the source filed them. Unless noted, how the calls were made is not given here.

Calcium-dependent protein kinase 1 (Plasmodium falciparum (isolate 3D7)), sequence (P62344 whole entry, looked up): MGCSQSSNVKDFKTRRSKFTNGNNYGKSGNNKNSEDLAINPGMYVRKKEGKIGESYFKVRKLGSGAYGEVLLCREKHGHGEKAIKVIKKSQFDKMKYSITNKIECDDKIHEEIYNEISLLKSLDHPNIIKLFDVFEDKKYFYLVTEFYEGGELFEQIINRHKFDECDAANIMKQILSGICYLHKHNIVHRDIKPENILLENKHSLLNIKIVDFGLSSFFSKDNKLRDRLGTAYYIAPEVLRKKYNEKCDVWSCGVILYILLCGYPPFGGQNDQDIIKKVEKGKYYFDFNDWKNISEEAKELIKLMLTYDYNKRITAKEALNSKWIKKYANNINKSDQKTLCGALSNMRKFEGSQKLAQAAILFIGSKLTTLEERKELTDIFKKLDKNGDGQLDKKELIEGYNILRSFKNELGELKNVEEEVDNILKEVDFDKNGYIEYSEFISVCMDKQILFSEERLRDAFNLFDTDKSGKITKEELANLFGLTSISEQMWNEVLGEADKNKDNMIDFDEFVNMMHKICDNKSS
Plasmodium falciparum protein kinase 6 (PK6, PF3D7_1337100), sequence (Q8IDW1 1-305): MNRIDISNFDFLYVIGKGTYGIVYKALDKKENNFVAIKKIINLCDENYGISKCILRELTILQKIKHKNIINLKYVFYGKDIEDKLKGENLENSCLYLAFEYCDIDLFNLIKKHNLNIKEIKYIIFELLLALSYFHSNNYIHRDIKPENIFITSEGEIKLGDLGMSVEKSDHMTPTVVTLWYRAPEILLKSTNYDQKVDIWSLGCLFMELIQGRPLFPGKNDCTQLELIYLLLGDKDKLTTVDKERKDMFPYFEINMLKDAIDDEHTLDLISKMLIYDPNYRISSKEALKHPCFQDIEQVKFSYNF

For the compound `COc1ccc(CCNc2nc(N)c3cc(OC)c(OC)cc3n2)cc1`, the growth inhibition in assay [1] is 1%; in assay [4], 100% (active). Moreover, the inhibition (usually the relative decrease from the control value, in per cent) in assay [2] was 16%; in assay [3] it was -1%. For the same compound, the result in assay [5], in assay [6], in assay [7] and in assay [8] was inactive.
In the case of `CCc1cc(-c2onc(C)c2-c2cc3ccccc3o2)c(O)cc1OC`, the figures for the growth inhibition in assay [1] and in assay [4] were 33% and 95% (active), respectively. Besides, the inhibition in assay [2] was 48%; in assay [3], -2%. The result in assay [5], in assay [6], in assay [7] and in assay [8] was inactive.
As to `N#Cc1ccc(CN2CCC(Oc3ccc(NC(=O)c4cccs4)cc3)C2)cc1` (configuration not stated), the growth inhibition is 65% (active) in assay [1] and 82% (active) in assay [4]. The inhibition in assay [2] is 5%; in assay [3] it was 1%. For the same compound, the outcome in assay [5], in assay [6], in assay [7] and in assay [8] was inactive.
Take `NC(=O)c1ccc(NCC(=O)Nc2cccc(-c3cccc(-c4nc5ccc(C(F)(F)F)cc5[nH]4)c3)c2)cc1`: the growth inhibition was 41% in assay [1] and 99% (active) in assay [4]. For the same compound, the inhibition was 32% in assay [2] and 1% in assay [3]. For the same compound, the result in assay [5], in assay [6], in assay [7] and in assay [8] was inactive.
